According to PubChem BioAssay (NCI):
This is part of a sample that, as a whole, favours compounds with a hit. Of some 83,000 tested, about 20% had one in any assay.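 Step 1: grow cells in 96-well plates. Step 2: add test compound at a single concentration. Step 3: incubate 48 h. Step 4: record percent growth.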 Activity calls are given as the source filed them.

test system: SNB-75 CNS; assay: NCI-60 one-dose screen, 48 h (100 = growth as untreated, 0 = no growth, -100 = all killed); details: 10 µM unless noted
Method: Growth inhibition of the SNB-75 human tumor cell line is measured as a screen for anti-cancer activity. Cells are grown in 96 well plates and exposed to the test compound for 48 hours. Compounds are tested at a single concentration, which is 10^-5 M for most compounds. The reported endpoint is percent growth (GI% or GIPRCNT), where numbers from 0 - 100% represent growth inhibition, and numbers from -100% - 0 represent cell death. For example, a value of 40 represents 60% growth inhibition. A value of 0 means no net growth occurred over the course of the experiment. A value of -40 indicates 40% of cells at the beginning of the experiment died by the end of the experiment. A value of -100 means all cells are dead at the end of the experiment.
NCI-60 Human Tumor Cell Lines Screen was performed using the standard one-dose NCI protocol, which is described in more detail at https://dtp.cancer.gov/discovery_development/nci-60/default.htm.
Compounds with GIPRCNT values below 10 were considered active. Activity score was based on GIPRCNT using the following formula: […]
Score is 0 for GIPRCNT values of 100 or above, 50 for GIPRCNT values of 0, and 100 for GIPRCNT values of -100.

SMILES	growth
O=C(Nc1cccc(Cl)c1)Nc1cccc(Cn2c(=O)[nH]c3ccc(Oc4ncccn4)cc3c2=O)c1	57.8% (inactive)
CCOC(=O)C1=C(N)Oc2c(sc3c(F)cccc23)C1c1ccc(O)cc1 (stereo not given)	31.3% (inactive)
COC(=O)c1c(C)c2n(c1C)C(=O)C(c1ccccc1)=C2	53.2% (inactive)
Nc1ncc(-c2ccc3ncnc(Nc4cccc(Cl)c4)c3c2)cn1	49.8% (inactive)
CSc1nnc(-c2cc3c([nH]c4ccccc43)c(-c3cccc(O)c3)n2)n1-c1ccccc1	5.14% (active)
O=C(/C=C/c1ccccc1)Nc1ncc(Cc2ccccc2Cl)s1	15.8% (inactive)
COC(=O)c1cc(N=C2NC(=O)/C(=C/C=C/c3ccccc3)S2)ccc1O	12.9% (inactive)
Nc1ncnc2c1c(-c1cccc(Cl)c1)nn2CC(=O)N1CCOCC1	94.2% (inactive)
COc1cc2oc(-c3cccc(NC(=O)c4ccccc4)c3)cc(=O)c2c(OC)c1OC	77.4% (inactive)
O=C(Nc1nc(-c2ccc(Cl)cc2)nc2c1sc(=S)n2-c1ccccc1)C(F)(F)F	-44.1% (active)
O=C(/C=C/c1cccc(Cl)c1)c1ccc(Nc2nc(Nc3ccc(F)cc3)nc(Nc3ccc(Cl)cc3)n2)cc1	95.7% (inactive)
COc1ccc(/C=C(\C#N)n2nnc3cc(Cl)ccc32)cc1	-47.6% (active)
Cc1cccc(/C=C/c2c(C(=O)/C=C/c3ccccc3)c(C)nc3ccccc23)c1	-9.89% (active)
C#CCOC(=O)/C=C/c1cn(-c2ccccc2)nc1-c1ccc(OC)cc1	66.6% (inactive)
NC(=O)c1cccc(-n2ccc3cc(NC(=O)c4ccc(N5CCOCC5)c(C(F)(F)F)c4)ccc32)n1	52.8% (inactive)
COc1ccc(/C=C/C(=O)c2ccc(Nc3ccnc4cc(Cl)ccc34)cc2)cc1	102% (inactive)
CC(C)(Sc1cc(C(C)(C)C)c(OC(=O)CCCC(=O)O)c(C(C)(C)C)c1)Sc1cc(C(C)(C)C)c(OC(=O)CCCC(=O)O)c(C(C)(C)C)c1	68% (inactive)
O=C(CSc1oc(-c2ccccc2)nc1S(=O)(=O)c1ccccc1)Nc1ccc(F)cc1	87.8% (inactive)
NS(=O)(=O)c1ccccc1NC(=O)Nc1nc2ccccc2s1	86.9% (inactive)
O=C1/C(=C/c2ccccc2Br)COc2ccc(O)cc21	89.3% (inactive)

SMILES	growth
Cc1cc(S(=O)(=O)/N=C(\N)n2nc(C)c(C)c2C)c(SCc2ccccc2)cc1Cl	79.4% (inactive)
CCN(CC)c1ccc(\C=N/N=C(N)/C(N)=N\N=C/c2ccc(N(CC)CC)cc2)cc1	93% (inactive)
Cc1cc(=O)oc2cc(OCc3nn4c(Nc5nc6ccccc6s5)c(-c5ccccc5)nc4s3)ccc12	84.4% (inactive)
O=C(CSc1nnc(-c2cnccn2)n1-c1ccccc1)c1ccc(Cl)cc1	110% (inactive)
Cc1ccc(NC(=O)Cn2cc(CN3CCN(c4ccnc5cc(Cl)ccc45)CC3)nn2)cc1	70.7% (inactive)
CCn1cc(C(=O)NNC(=S)Nc2ccc(C)cc2)c(=O)c2ccc(C)nc21	97.3% (inactive)
O=C1Nc2ccccc2/C1=C/c1cccn1CCCCn1c2ccccc2c(=O)c2ccccc21	78% (inactive)
O=C(O)c1cn(C2CC2)c2cc(N3CCN(C(=O)N(c4ccccc4)c4nc(-c5ccccc5)cs4)CC3)c(F)cc2c1=O	-9.1% (active)
Cc1ccc2c(c1)=C/C(=C\c1cc(-c3ccccc3)oc1O)C(=O)N=2	93.5% (inactive)
Cc1ccc2c(Cn3cc(CSc4nc5ccccc5o4)nn3)cc(=O)oc2c1	105% (inactive)
c1ccc([P+](c2ccccc2)(c2ccccc2)c2ccc3c4ccc([P+](c5ccccc5)(c5ccccc5)c5ccccc5)c5cccc(c6cccc2c63)c54)cc1	13.5% (inactive)
CCSc1oc(-c2ccccc2)nc1[P+](c1ccccc1)(c1ccccc1)c1ccccc1	2.74% (active)
C#CCOc1ccc2ncnc(Nc3ccc(NC(=O)C=C)cc3)c2c1	70% (inactive)
COCCn1cc(-c2csc(-c3cn(C)c4ccc(Br)cc34)n2)c2cccnc21	75.6% (inactive)
Cn1cc(-c2csc(-c3c[nH]c4ccc(Br)cc34)n2)c2ccnc(Cl)c21	85.2% (inactive)
Cc1c2cnccc2c(C)c2c1c1cc(C#N)ccc1n2C	-35.8% (active)
c1ccc(Cn2cc3c(c2)-c2oncc2CC3)cc1	19% (inactive)
O=S(=O)(Nc1cc(F)cc(Cl)c1)c1ccc(-c2cnc(C3CC3)o2)cc1	-22.1% (active)
O=S(=O)(Nc1ccc(Cl)c(C(F)(F)F)c1)c1ccc(-c2cnc(C3CC3)o2)cc1	-2.82% (active)
O=C(O)c1ccc(-n2cc(/C=N/Nc3ccccc3)c(-c3ccc(F)cc3F)n2)cc1	78.2% (inactive)
